Laboratory results: PubChem BioAssay AID1903 (Southern Research Specialized Biocontainment Screening …, 2009)
Several values for one entry are separate records, joined by “and”; a condition that tells them apart may be missing. Equal entries are not always repeated. Hit rate of the full screen: of about 310,000 compounds, about 1,200 (0.39%) were called active. How the calls were made is not given here. A selection follows. Entries with a potency or affinity are not part of this list.

These molecules were tested against Large T antigen (Simian virus 40) (UniProt P03070) (assay: TAg ATPase/helicase activity blockers – biochemical (AID 1903)). Conditions: SV40 large T antigen ATPase/helicase inhibition assay; at 20 µM; hits give high values.
Sequence of Large T antigen (Simian virus 40) (P03070 whole entry, looked up): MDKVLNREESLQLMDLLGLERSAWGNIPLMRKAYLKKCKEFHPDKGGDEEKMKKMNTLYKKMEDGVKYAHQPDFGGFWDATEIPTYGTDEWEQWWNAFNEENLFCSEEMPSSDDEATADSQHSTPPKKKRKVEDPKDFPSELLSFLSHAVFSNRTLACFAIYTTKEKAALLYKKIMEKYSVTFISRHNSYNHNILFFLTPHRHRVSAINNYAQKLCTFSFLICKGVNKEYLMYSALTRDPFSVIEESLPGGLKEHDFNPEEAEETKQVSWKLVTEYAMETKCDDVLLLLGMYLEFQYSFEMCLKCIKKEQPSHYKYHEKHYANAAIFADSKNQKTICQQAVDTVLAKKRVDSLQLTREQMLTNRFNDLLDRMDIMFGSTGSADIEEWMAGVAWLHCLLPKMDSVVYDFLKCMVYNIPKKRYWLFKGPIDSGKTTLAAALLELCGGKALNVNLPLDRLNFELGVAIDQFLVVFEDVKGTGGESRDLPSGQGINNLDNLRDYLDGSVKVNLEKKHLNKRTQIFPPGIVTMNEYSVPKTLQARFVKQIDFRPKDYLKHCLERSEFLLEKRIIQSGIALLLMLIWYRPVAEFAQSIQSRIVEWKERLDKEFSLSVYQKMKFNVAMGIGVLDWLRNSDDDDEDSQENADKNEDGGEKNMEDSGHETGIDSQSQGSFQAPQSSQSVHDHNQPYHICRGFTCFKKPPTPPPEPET

inhibition, inactive:
COc1ccc(Cn2c(=O)[nH]c3cc(C(=O)NC4CCN(Cc5ccccc5)CC4)ccc32)cc1 1.67%, COc1ccc(C(CNC(=O)COc2ccc(F)cc2Br)N2CCCC2)cc1 (stereo not given) 5.54%, O=c1nc2n(c3cccc(Cl)c13)CCCCC2 5.2%, Cn1c(=O)n(CC(N)=O)c(=O)c2c1nc1n2CCCN1Cc1ccccc1 5.61%, CC(C)(C)C(=O)NC(=S)Nc1ccccc1F 0.75%, CCOC(=O)c1ccc(N2N=C(C)/C(=C/C=C/c3ccco3)C2=O)cc1 21%, CC1=NN(c2ccccc2)C(=O)/C1=C\C=C\c1ccccc1 19.4%, CC1=NN(c2ccc(C(=O)OC(C)C)cc2)C(=O)/C1=C\C=C\c1ccco1 12.7%, CC1=NN(c2ccc(Cl)c(C(=O)O)c2)C(=O)C1 27.9%, CC1=NN(c2ccccc2)C(=O)/C1=C/C=C/c1ccccc1 9.74%, O=C(/C=C/c1ccco1)Nc1cc(Cl)ccc1C(=O)O 21.9%, COC(=O)c1cc(NC(=O)Cn2c(=O)cnc3ccccc32)cc(C(=O)OC)c1 24%, CCCCc1c(O)nc(SCC(=O)NC(C)(C)C)n(-c2ccccc2C)c1=O 0.223%, Cc1ccc(NC(=O)c2oc3ccccc3c2NC(=O)C2CC2)cc1 12.7%, Cc1cc(NC(=O)/C=C\C(=O)O)c([N+](=O)[O-])cc1C 9.88%, CCCn1c(N)c(C(=O)CSc2n[nH]c(-c3ccc(C)cc3)n2)c(=O)[nH]c1=O 8.37%, CC(C)C[C@H]1CN=C(Nc2ccccc2)N1CCCC1CCCC1 16.4%, Oc1ccc(/C=N\Nc2nncc(-c3ccccc3)n2)cc1 28.1%, O=c1[nH]c(=O)c2nnc(N/N=C/c3ccccc3F)nc2[nH]1 11.5%, CC(C)C(NS(=O)(=O)c1cccc2nsnc12)C(=O)Nc1nc2ccc(Cl)cc2s1 (stereo not given) 1.74%, COc1ccc(N2C(=O)NC(=O)C2=O)cc1 1.84%, COc1ccc(S(=O)(=O)Nc2c(C(=O)O)[nH]c3ccccc23)cc1 11.7%, Nc1nc(Nc2ccccc2Cl)cc(=O)[nH]1 10.8%, COCn1c(-c2ccc(OC)c(OC)c2)nc2ccccc21 3.62%, O=C1CS/C(=N\N=C\c2ccco2)N1c1ccccc1 31.1%, COc1ccc2cc(S(=O)(=O)n3cnc(C)c3)ccc2c1 3.48%, CCN(CC)c1ccc(/C=N/NC(=O)CN2CCCc3ccccc32)cc1 13.9%, COc1ccc(N2CCN(C(=S)Nc3ccccc3)CC2)cc1 17.3%, CNC(=S)N1CCN(c2cccc(OC)c2)CC1 -1.1%, CCN1CCN(C(=O)NC2CC(=O)N(c3ccc(OC)cc3)C2)CC1 (stereo not given) 24.6%, COc1ccc(N2CC(NC(=O)N3CCN(c4ccccc4)CC3)CC2=O)cc1 (stereo not given) 21.7%, CCC(Sc1nc(N)c(NC(=O)c2ccc(OC)cc2)c(=O)[nH]1)C(=O)O (stereo not given) 7.11%, Cc1cc(NC(=O)CSc2nc(N)c(NC(=O)c3ccc(F)c(F)c3)c(=O)[nH]2)no1 5.69%, N#CC(C#N)=C1c2cc(S(N)(=O)=O)ccc2-c2ccc(S(N)(=O)=O)cc21 3.73%, N=C1/C(=C\c2ccc(OCc3ccccc3)cc2)C(=O)N=C2SC(N3CCCC3)=NN12 10.7%, O=c1[nH]c(CSc2nnc(-c3ccccc3)n2-c2ccccc2)nc2ccccc12 3.3%, COc1cccc(C(=O)NCC(=O)N2CCC3(CC2)NCCc2[nH]cnc23)c1OC 28.6%, O=C(CSc1nc(-c2ccco2)cc(C(F)(F)F)n1)Nc1ccccc1C(F)(F)F 13.3%, O=C(O)C1CC(=O)N(c2ccc(OCc3c(F)cccc3Cl)cc2)C1 (stereo not given) 1.79%, Cc1ccc(-c2oc3ncnc(N)c3c2-c2ccc(C)cc2)cc1 5.86%, COc1ccc(-c2oc3ncnc(N)c3c2-c2ccccc2)cc1 5.94%, Cc1cc(NC(=O)CSc2nc3ccccc3n2CC(=O)N2CCC(C)CC2)no1 -5.11%, NC1=NC(=O)C2(COC(c3ccncc3)OC2)S1 (stereo not given) 3.62%, CC(C)CSc1nc2ccccc2n1CC(=O)O 9.25%, CC(=O)N1C(=O)N(C(C)=O)C2C1N(C(C)=O)C(=O)N2C(C)=O (stereo not given) 5.35%, O=C1CCCN=C(Nc2ccc(F)c(Cl)c2)S1 9.56%, CN1C(=O)/C(=C\C=C2/CCCN2C)N(C)C1=S 17.1%, CN1CCN(/C=C2\SC(=S)NC2=O)CC1 5.4%, COc1ccc(-c2cc(C(=O)Nc3cccc(Cl)c3)no2)cc1 7.5%, O=C(COc1ccc(F)cc1)Nc1cc(S(=O)(=O)N2CCCCC2)ccc1N1CCCCC1 16%, N#CC1=C2SCN(Cc3ccccc3)CN2C(=O)CC1c1ccccc1F (stereo not given) 35.3%, N#CC1=C2SCN(c3ccc(F)cc3)CN2C(=O)CC1c1cccc(F)c1 (stereo not given) 35.6%, N#CC1=C2SCN(c3ccccc3)CN2C(=O)CC1c1c(Cl)cccc1Cl (stereo not given) 33.9%, N#CC1=C2SCN(Cc3ccco3)CN2C(=O)CC1c1cccc2ccccc12 (stereo not given) 24.4%, CCc1ccccc1N1CSC2=C(C#N)C(c3ccccc3F)CC(=O)N2C1 (stereo not given) 54.3% and 27%, N#CC1=C2SCN(Cc3ccco3)CN2C(=O)CC1c1ccccc1F (stereo not given) 21.6%, COc1ccccc1Nc1nc(NCCO)nc(N)c1[N+](=O)[O-] 7.82%, COc1ccc(-c2cc(-c3n[nH]c(=S)n3-c3ccccc3OC)[nH]n2)cc1 32.3%, O=c1cc(-c2ccccc2)nc(N2CCN(Cc3ccc4c(c3)OCO4)CC2)[nH]1 9.11%, O=C(N/N=C/c1cccnc1)c1cccc(N2CCCC2=O)c1 0.45%
